Data: PubChem BioAssay
Results filed as inconclusive are left out. Active and inactive are the calls of the source.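 Rule for the calls, unless noted: active = normalized viability below 100% at a tested concentration; inactive = the rest.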

Tests used:
[1] = Wnt pathway potentiators raising nuclear beta-catenin – imaging, WNT3A-conditioned medium, mouse C2C12, NPC library, primary screen (AID 1117326; in the data active = nuclear beta-catenin stimulation mostly above about 4.2%, no sharp cut-off; inactive = mostly below about 10%); details: stronger effect = higher value
[2] = stimulators of insulin release from INS-1E, primary screen, cell-based, 5 mM glucose, NPC library (AID 1117329;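 active = compound raises insulin release from rat beta cells at 5 mM glucose, no numeric limit stated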); details: rat INS-1E insulin secretion, at 10 µM, stronger effect = higher value
[3] = growth inhibition of GSK3B-pretreated HCT116 cells – cell-based, CellTiter-Glo, 0.2 to 20 µM (AID 1117336;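 active = compounds lowering colon cancer cell viability after pretreatment blocking the GSK3B kinase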); details: HCT116 viability after GSK3B inhibitor, at 20 µM, stronger effect = higher value
[4] = inhibition of endothelial tube formation, primary screen, imaging, VEGF stimulated, CD31 staining, tube area, NPC library (AID 1117340;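 active = compound that reduces growth-factor-driven endothelial tube area in a mixed cell culture, no cutoff stated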); details: VEGF-stimulated ADSC/ECFC co-culture, at 10 µM, stronger effect = higher value
[5] = GLP1 release stimulators, primary, NCI-H716, NPC library (AID 1117341;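 active = compound raises GLP1 secretion from the human gut endocrine cells, with no numeric limit stated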); details: NCI-H716 cells, at 10 µM, stronger effect = higher value
[6] = HCT116 colon cancer cell growth inhibition, primary screen, CellTiter-Glo luminescence, NPC library (AID 1117342;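 active = compounds that lower survival of HCT116 colon cancer cells in the luminescence readout, no numeric limit stated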); details: at 20 µM (top of the series)
[7] = reduced SW480 viability measured with CellTiter-Glo, NPC library, primary (AID 1117343;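 active = compounds that lower viability of the colon cancer cells in the luminescence readout, with no numeric limit stated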); details: CellTiter-Glo luminescence; at 20 µM (top of the series) unless noted
[8] = NPC library primary testing for decreased DLD-1 cell viability via CellTiter-Glo (AID 1117346;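 active = compounds that lower survival of DLD-1 colon cancer cells in the luminescence readout, no cutoff given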); details: DLD-1 viability, CellTiter-Glo luminescence; at 20 µM (top of the series)
[9] = viability loss in pontine glioma line – cell-based, SU-DIPG-XVII, MIPE5.0, CellTiter-Glo, qHTS, dose response (AID 1347060; cut-off not given, nearly all actives have AC50 up to about 26 µM;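 note: cells exposed to compound for 48 hours before viability readout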); details: CellTiter-Glo ATP luminescence
[10] = viability loss in pontine glioma line – cell-based, SU-DIPG-XIII, MIPE4.0, CellTiter-Glo, qHTS, dose response (AID 1347061; cut-off not given, nearly all actives have AC50 up to about 37 µM;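 note: cells exposed to compound for 48 hours before readout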); details: CellTiter-Glo ATP luminescence
[11] = viability loss in pontine glioma line – cell-based, JHH-DIPG-1, MIPE4.0, CellTiter-Glo, qHTS, dose response (AID 1347062; cut-off not given, nearly all actives have AC50 up to about 27 µM;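 note: cells exposed to compound for two days before readout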); details: JHH-DIPG-1 viability, CellTiter-Glo ATP luminescence
[12] = growth inhibition of DIPG cells – cell-based, MIPE5.0 library, qHTS (AID 1347068; cut-off not given, nearly all actives have IC50 up to about 30 µM;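 note: cells exposed to compound for 48 hours before viability readout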); details: SU-DIPG-XXV viability
[13] = drug combination growth inhibition, ovarian cancer – cell-based, oncology-focused library, rucaparib conditional, profiling panel (AID 1508598); details: patient-derived ovarian cancer cells, CellTiter-Glo viability, 144 h, stronger effect = lower value
[14] = viability loss with induced miR-34 in A549 – imaging, A549 dox-inducible miR-34, nuclei and caspase counts, primary screen (AID 1347080;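 active = compounds whose cell count with miR-34 switched on is under 0.7 times the count with it off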); details: A549 miR-34 inducible, Hoechst nuclei count, 48 h
[15] = galactose survival enhancers in mitochondrial complex I cybrids – cell-based, galactose medium, ATP luminescence, primary screen (AID 1645843;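 active = z-score of at least 1.8 in each of two replicates, scored against plate mean and spread of sample wells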;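 note: positive z means more ATP and so rescue of galactose-driven cybrid death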); details: complex I mutant cybrid cells, 72 h, stronger effect = higher value
[16] = at 0.000305 µM, OCI-C5x cells, with rucaparib 10 µM, 100% = cells with rucaparib alone
[17] = at 0.000305 µM, OCI-C5x cells, without rucaparib
[18] = at 0.000305 µM, OCI-P5x cells, with rucaparib 20 µM, 100% = cells with rucaparib alone
[19] = at 0.000305 µM, OCI-P5x cells, without rucaparib
[20] = at 0.00122 µM, OCI-C5x cells, with rucaparib 10 µM, 100% = cells with rucaparib alone
[21] = at 0.00122 µM, OCI-C5x cells, without rucaparib
[22] = at 0.00122 µM, OCI-P5x cells, with rucaparib 20 µM, 100% = cells with rucaparib alone
[23] = at 0.00122 µM, OCI-P5x cells, without rucaparib
[24] = at 0.00488 µM, OCI-C5x cells, with rucaparib 10 µM, 100% = cells with rucaparib alone
[25] = at 0.00488 µM, OCI-C5x cells, without rucaparib
[26] = at 0.00488 µM, OCI-P5x cells, with rucaparib 20 µM, 100% = cells with rucaparib alone
[27] = at 0.00488 µM, OCI-P5x cells, without rucaparib
[28] = at 0.0195 µM, OCI-C5x cells, with rucaparib 10 µM, 100% = cells with rucaparib alone
[29] = at 0.0195 µM, OCI-C5x cells, without rucaparib
[30] = at 0.0195 µM, OCI-P5x cells, with rucaparib 20 µM, 100% = cells with rucaparib alone
[31] = at 0.0195 µM, OCI-P5x cells, without rucaparib
[32] = at 0.0781 µM, OCI-C5x cells, with rucaparib 10 µM, 100% = cells with rucaparib alone
[33] = at 0.0781 µM, OCI-C5x cells, without rucaparib
[34] = at 0.0781 µM, OCI-P5x cells, with rucaparib 20 µM, 100% = cells with rucaparib alone
[35] = at 0.0781 µM, OCI-P5x cells, without rucaparib
[36] = at 0.313 µM, OCI-C5x cells, with rucaparib 10 µM, 100% = cells with rucaparib alone
[37] = at 0.313 µM, OCI-C5x cells, without rucaparib
[38] = at 0.313 µM, OCI-P5x cells, with rucaparib 20 µM, 100% = cells with rucaparib alone
[39] = at 0.313 µM, OCI-P5x cells, without rucaparib
[40] = at 1.25 µM, OCI-C5x cells, with rucaparib 10 µM, 100% = cells with rucaparib alone
[41] = at 1.25 µM, OCI-C5x cells, without rucaparib
[42] = at 1.25 µM, OCI-P5x cells, with rucaparib 20 µM, 100% = cells with rucaparib alone
[43] = at 1.25 µM, OCI-P5x cells, without rucaparib
[44] = at 5 µM, OCI-C5x cells, with rucaparib 10 µM, 100% = cells with rucaparib alone
[45] = at 5 µM, OCI-C5x cells, without rucaparib
[46] = at 5 µM, OCI-P5x cells, with rucaparib 20 µM, 100% = cells with rucaparib alone
[47] = at 5 µM, OCI-P5x cells, without rucaparib

CC(C)C[C@H](NC(=O)[C@H](Cc1ccccc1)NC(=O)c1cnccn1)B(O)O
137%: nuclear beta-catenin stimulation ([1]; stimulation, at 2 µM)
active: nuclear beta-catenin stimulation ([1]; at 10 µM) 132% | viability decrease [3] 99% | tube area decrease [4] 107% | inhibition of viability [6] 100% | viability decrease (inhibition) [7] 132% | viability decrease (inhibition) [8] 95.4% | AC50 [9] 0.0209 µM | AC50 [10] 2.09 µM | AC50 [11] 0.0209 µM | IC50 [12] 0.0263 µM | viability [13, 18] 85.1% | viability [13, 19] 23.5% | viability [13, 22] 85.3% | viability [13, 23] 28.3% | viability [13, 27] 94.3% | viability [13, 28] 38.9% | viability [13, 29] 15.9% | viability [13, 30] 5.88% | viability [13, 31] 1.5% | viability [13, 32] 2.87% | viability [13, 33] 2.36% | viability [13, 34] 1.94% | viability [13, 35] 1.08% | viability [13, 36] 2.19% | viability [13, 37] 1.67% | viability [13, 38] 1.91% | viability [13, 39] 0.96% | viability [13, 40] 1.59% | viability [13, 41] 1.6% | viability [13, 42] 1.8% | viability [13, 43] 0.86% | viability [13, 44] 1.34% | viability [13, 45] 1.65% | viability [13, 46] 1.02% | viability [13, 47] 0.609%
inactive: insulin secretion stimulation [2] 2.1% | GLP1 secretion stimulation [5] 1.6% | viability [13, 16] 114% | viability [13, 17] 117% | viability [13, 20] 114% | viability [13, 21] 113% | viability [13, 24] 119% | viability [13, 25] 115% | viability [13, 26] 102%

CCN(CC)CCNC(=O)c1c(C)[nH]c(/C=C2\C(=O)Nc3ccc(F)cc32)c1C
1.17: fold change ([14]; measured here: relative caspase fold change +Dox/-Dox)
715: cell count ([14]; measured here: total cells with miR-34 induction, stronger effect = lower value)
active: insulin secretion stimulation [2] 47.3% | viability decrease [3] 108% | tube area decrease [4] 103% | inhibition of viability [6] 110% | viability decrease (inhibition) [7] 127% | viability decrease (inhibition) [8] 93.4% | AC50 [9] 7.42 µM | AC50 [10] 38.2 µM | AC50 [11] 10.8 µM | viability [13, 18] 84% | viability [13, 19] 93.8% | viability [13, 22] 98.6% | viability [13, 23] 88.3% | viability [13, 26] 96.3% | viability [13, 27] 97.4% | viability [13, 29] 99.1% | viability [13, 30] 98.7% | viability [13, 31] 95.9% | viability [13, 34] 95% | viability [13, 35] 99.9% | viability [13, 38] 93.2% | viability [13, 39] 99.5% | viability [13, 42] 89.1% | viability [13, 44] 60.6% | viability [13, 45] 21.7% | viability [13, 46] 1.9% | viability [13, 47] 12.8%
780: cell count ([14]; measured here: total cells without miR-34 induction)
inactive: nuclear beta-catenin stimulation ([1]; at 10 µM) 0.3% | GLP1 secretion stimulation [5] 18.2% | fold change ([14]; stronger effect = lower value, cell number ratio, induced over uninduced) 0.916 | viability [13, 16] 110% | viability [13, 17] 107% | viability [13, 20] 114% | viability [13, 21] 102% | viability [13, 24] 113% | viability [13, 25] 108% | viability [13, 28] 115% | viability [13, 32] 118% | viability [13, 33] 111% | viability [13, 36] 123% | viability [13, 37] 113% | viability [13, 40] 126% | viability [13, 41] 117% | viability [13, 43] 104% | z-score [15] -1
-2%: nuclear beta-catenin stimulation ([1]; stimulation, at 2 µM)
